Sampled rows, rich in hits. Any-hit rate of the full collection: about 2.5%.
PKA-R2B activ: activators of human PKA-R2B complex; P22694+P31323; AID 504700; 340,000 tested, 0.079% active; activation, % at 11.4 µM; PKA-R2B holoenzyme dissociation, Cy5-IP20 fluorescence polarization; R2B truncated from residue 108, S112A mutant; 0% DMSO only, 100% 113 µM cGMP;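 active = activation above a cutoff set at the mean over all compounds plus 3 SD, cut at about 18% in these data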;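 note: higher means more holoenzyme dissociation and a rise in polarization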
CHT inh: human CHT choline transport inhibition; Q9GZV3; CHT-expressing cells, membrane potential dye, choline response; hits give low values; B-score at 10 µM; 310,000 tested, 0.86% active;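 active = B-score over 3 SD under the library average, and starting fluorescence ratio not unusually high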;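 note: choline stimulus applied at its EC90 after an EC20 pre-addition; B-score computed on integrated fluorescence ratio after choline addition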
Target sequence (Q9GZV3 whole entry, looked up): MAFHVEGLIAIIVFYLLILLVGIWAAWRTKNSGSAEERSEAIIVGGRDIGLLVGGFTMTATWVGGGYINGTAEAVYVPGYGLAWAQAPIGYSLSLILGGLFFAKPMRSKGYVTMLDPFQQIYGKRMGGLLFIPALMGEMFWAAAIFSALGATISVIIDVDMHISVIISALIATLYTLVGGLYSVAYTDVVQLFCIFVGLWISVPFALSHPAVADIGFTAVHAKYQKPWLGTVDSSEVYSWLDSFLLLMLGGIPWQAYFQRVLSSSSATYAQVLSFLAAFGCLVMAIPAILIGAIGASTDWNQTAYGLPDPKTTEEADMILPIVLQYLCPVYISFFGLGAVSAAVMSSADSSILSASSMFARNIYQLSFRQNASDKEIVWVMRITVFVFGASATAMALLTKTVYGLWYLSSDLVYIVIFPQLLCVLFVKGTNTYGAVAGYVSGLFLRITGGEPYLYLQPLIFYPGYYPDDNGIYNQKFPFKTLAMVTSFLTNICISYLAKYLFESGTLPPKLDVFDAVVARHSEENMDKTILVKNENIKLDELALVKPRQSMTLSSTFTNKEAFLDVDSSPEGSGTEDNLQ
PKA-R1A activ: PKA-R1A complex activation; 340,000 tested, 0.083% active; activation, % at 11.4 µM; PKA-R1A dissociation, Cy5-IP20 fluorescence polarization; scaled: DMSO 0%, 113 µM cGMP 100%; P00514+P68181;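 active = percent activation above the mean of all tested compounds plus 3 SD, cut at about 19% in these data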;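 note: higher means more PKAc released from R1A so a rise in polarization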
ANO1 block: blocks the mouse calcium-activated chloride channel TMEM16A; Q8BHY3; HEK293 TMEM16A/YFP iodide influx fluorescence, ionomycin; normalized B-score (activity score, 25-100; higher = stronger inhibition) at 10 µM; 310,000 tested, 1.2% active;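 active = ratio plate-corrected score three or more library SD toward inhibition, starting fluorescence score within five deviations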;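 note: score derived from kinetic fluorescence span divided by baseline fluorescence per well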
ANO1 activ: mouse TMEM16A channel activation, primary screen; AID 623877; HEK293 TMEM16A/YFP-H148Q/I152L, iodide quench fluorescence; hits give low values; Q8BHY3; 340,000 tested, 0.3% active; B-score at 10 µM;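 active = fluorescence-ratio B-score plate-corrected deviation score at least 3 library SD below zero, with starting fluorescence score within 5 deviations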;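 note: channel opened by trigger with iodide after compound preincubation; score built on the fluorescence ratio of max minus min over baseline; more negative score means more quench and so TMEM16A activation or potentiation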
CHT PAM: human CHT allosteric activation. CHT-expressing cells, membrane potential dye, choline EC20; hits give high values; LV-AA mutant CHT in HEK293 cells. B-score at 10 µM. 310,000 tested, 0.49% active;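 active = initial fluorescence not abnormally high and integrated response B-score, plate-corrected, over 3 SD above library mean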
CHT act confirm: confirmation of human choline transporter (CHT) activators; shares compounds with CHT PAM; CHT-expressing cells, membrane potential dye fluorescence (FDSS); % of choline EC20–EC90 response window; HEK293 expressing CHT LV-AA mutant; choline added at its EC20; activation, % at 10 µM; 2,500 tested, 91% active;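 active = primary screen active, with duplicate mean activation above negative control mean plus 3 SD, cut at about 11% in these data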
HEK293 MP dye: CHT activator counter-screen hit in parental HEK293 cells. ratio readout change at 10 µM, hits read low. membrane potential dye fluorescence (FDSS); measured after EC20 choline addition. shares compounds with CHT PAM. 2,500 tested, 62% active;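 active = duplicate-averaged ratio beyond 3 SD from buffer wells, up or down, though filed actives are nearly all decreases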
Active calls of the source: *.

What do the screens show for `O=C(CCCN1C(=O)/C(=C\c2cccs2)SC1=S)NNC(=O)c1ccncc1`?
PKA-R2B activ: 6.8; CHT inh: inactive; PKA-R1A activ: -13.7; ANO1 block: inactive; ANO1 activ: inactive; CHT PAM: inactive

What do the screens show for `CCCOc1ccc(NC(=O)c2c(-c3ccccc3)noc2C)cc1`?
PKA-R2B activ: -10.9; CHT inh: inactive; PKA-R1A activ: 4.7; ANO1 block: inactive; ANO1 activ: inactive; CHT PAM: inactive

What do the screens show for `Cc1ccc2nc(N3CCN(C)CC3)c(C=O)c(=O)n2c1`?
PKA-R2B activ: -1.5; CHT inh: inactive; PKA-R1A activ: -3.8; ANO1 block: inactive; ANO1 activ: inactive; CHT PAM: inactive; CHT act confirm: 74.3*; HEK293 MP dye: -50.8*

Results for COc1cc2c(cc1OC)C(C)=NC1(CCCCC1)C2 ?
PKA-R2B activ: -9.0; CHT inh: inactive; PKA-R1A activ: -4.3; ANO1 block: inactive; ANO1 activ: inactive; CHT PAM: 9.8*; CHT act confirm: 30.0*; HEK293 MP dye: -43.5*

What do the screens show for `Cc1nnc(C)c2c(C)n(Cc3ccc4c(c3)OCO4)c(C)c12`?
PKA-R2B activ: -1.6; CHT inh: inactive; PKA-R1A activ: 2.2; ANO1 block: inactive; ANO1 activ: inactive; CHT PAM: 8.06*; CHT act confirm: 54.3*; HEK293 MP dye: -44.7*

How did Cc1ccc(S(=O)(=O)CC(O)COc2ccc(F)cc2Cl)c(C)c1 (configuration not stated) do in these assays?
PKA-R2B activ: -1.2; CHT inh: inactive; PKA-R1A activ: -10.5; ANO1 block: inactive; ANO1 activ: inactive; CHT PAM: inactive

Results for COc1cc(Nc2c3c(nc4ccccc24)CCC3)cc(OC)c1OC ?
PKA-R2B activ: -1.3; CHT inh: inactive; PKA-R1A activ: -6.0; ANO1 block: inactive; ANO1 activ: inactive; CHT PAM: inactive; CHT act confirm: 36.0*; HEK293 MP dye: -35.6*

What do the screens show for `Cc1ccc2c(c1)c(-c1ccccc1)nc1nncn12`?
PKA-R2B activ: -10.8; CHT inh: inactive; PKA-R1A activ: -6.2; ANO1 block: inactive; ANO1 activ: inactive; CHT PAM: inactive; CHT act confirm: 38.1*; HEK293 MP dye: -32.5*

How did CC(C)(C)OC(=O)COc1cc(OCC(=O)OC(C)(C)C)c2c(=O)cc(-c3ccccc3)oc2c1 do in these assays?
PKA-R2B activ: -10.3; CHT inh: inactive; PKA-R1A activ: -2.1; ANO1 block: 100*; ANO1 activ: inactive; CHT PAM: 8.3*; CHT act confirm: 50.3*; HEK293 MP dye: inactive

Results for Cc1cc(N)c2ccccc2n1 ?
PKA-R2B activ: -9.4; CHT inh: inactive; PKA-R1A activ: -13.1; ANO1 block: inactive; ANO1 activ: inactive; CHT PAM: 8.05*; CHT act confirm: 64.5*; HEK293 MP dye: -54.9*

What do the screens show for `CCCc1cc(=O)n2nc(N3CCC(C(=O)Nc4cccc(C(C)=O)c4)CC3)sc2n1`?
PKA-R2B activ: 2.4; CHT inh: inactive; PKA-R1A activ: 6.5; ANO1 block: inactive; ANO1 activ: inactive; CHT PAM: inactive

What do the screens show for `CCOC(=O)NC1C=CS(=O)(=O)C1` (configuration not stated)?
PKA-R2B activ: 4.2; CHT inh: inactive; PKA-R1A activ: -7.0; ANO1 block: inactive; ANO1 activ: inactive; CHT PAM: inactive

What do the screens show for `CN1CCN(c2nc(C#N)cc(-c3ccccc3)n2)CC1`?
PKA-R2B activ: 6.6; CHT inh: inactive; PKA-R1A activ: 11.3; ANO1 block: inactive; ANO1 activ: inactive; CHT PAM: inactive; CHT act confirm: 23.0*; HEK293 MP dye: -22.5*

How did O=C(C=Cc1cccc(O)c1)c1ccccc1O do in these assays?
PKA-R2B activ: -9.5; PKA-R1A activ: -6.7; ANO1 activ: inactive

Results for O=C(N1CCOCC1)N1CCN(S(=O)(=O)c2ccc(F)cc2)CC1 ?
PKA-R2B activ: -8.7; CHT inh: inactive; PKA-R1A activ: -7.5; ANO1 block: inactive; ANO1 activ: inactive; CHT PAM: inactive

Results for CCn1cc(C(=O)OCC(=O)N(C)C2CCS(=O)(=O)C2)c(=O)c2ccc(C)nc21 (configuration not stated) ?
PKA-R2B activ: -10.3; CHT inh: inactive; PKA-R1A activ: 9.0; ANO1 block: inactive; ANO1 activ: inactive; CHT PAM: 8.64*; CHT act confirm: 54.2*; HEK293 MP dye: -62.2*

What do the screens show for `Cc1cc(NC(=O)CSc2ccc3nnc(-c4ccccc4)n3n2)no1`?
PKA-R2B activ: -0.7; CHT inh: inactive; PKA-R1A activ: -0.4; ANO1 block: inactive; ANO1 activ: inactive; CHT PAM: 7.05*; CHT act confirm: 47.6*; HEK293 MP dye: -31.6*

How did CCCCN(CCCC)CC(O)COc1ccccc1C(=O)Nc1ccccc1 (configuration not stated) do in these assays?
PKA-R2B activ: 3.0; CHT inh: inactive; PKA-R1A activ: -3.3; ANO1 block: inactive; ANO1 activ: inactive; CHT PAM: 7.1*; CHT act confirm: -0.1; HEK293 MP dye: inactive

How did CC(NC(=O)c1cc2c(=O)n(C)c3ccccc3c2n1C)c1ccc2c(c1)OCCO2 (configuration not stated) do in these assays?
PKA-R2B activ: 1.3; CHT inh: inactive; PKA-R1A activ: 0.3; ANO1 block: inactive; ANO1 activ: inactive; CHT PAM: inactive

How did Cc1ccc(C2=C(O)c3ccccc3C(=O)C2=O)cc1 do in these assays?
PKA-R2B activ: -3.6; CHT inh: inactive; PKA-R1A activ: 5.6; ANO1 block: inactive; ANO1 activ: inactive; CHT PAM: inactive

What do the screens show for `Cc1[nH]n(-c2ccccc2)c(=O)c1/C=N/NC(=O)c1cccc([N+](=O)[O-])c1`?
PKA-R2B activ: -11.1; CHT inh: inactive; PKA-R1A activ: -2.4; ANO1 block: inactive; ANO1 activ: inactive; CHT PAM: inactive

What do the screens show for `Cc1cc(C)nc(NC(N)=NC(C)c2ccccc2)n1` (configuration not stated)?
CHT inh: inactive; ANO1 block: inactive; CHT PAM: 6.31*; CHT act confirm: 44.9*; HEK293 MP dye: -33.9*

Compound activity (PubChem)
